Laboratory results: PubChem BioAssay AID1159580 (chemical genetic matrix, 2015)
Among all 5,500 compounds or so, about 2,000 (36%) were called active. Another 18% or so got no clear call; they are omitted. Rule as the data show it: active = normalized growth mostly below about 0.91 (no sharp cut-off); inconclusive = no clear call, values can overlap the other calls; inactive = mostly above about 0.92. The list shows a part of the results.

Assay: chemical genetic growth profiling, strain panel (AID 1159580);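 also: tested at 20 µM; growth read once vehicle control cultures reached saturation at 30 °C; 1 = growth at the plate median or of vehicle wells; lower values mean less growth of the strain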
Settings: growth OD
[1] = S. cerevisiae deletion strains, locus YAL013W, strain DEP1, active compounds read low
[2] = S. cerevisiae deletion strains, locus YBR229C, strain ROT2, active compounds read low
[3] = S. cerevisiae deletion strains, locus YDL101C, strain DUN1, active compounds read low
[4] = S. cerevisiae deletion strains, locus YDL134C, strain PPH21, active compounds read low
[5] = S. cerevisiae deletion strains, locus YEL061C, strain CIN8, active compounds read low
[6] = S. cerevisiae deletion strains, locus YHR030C, strain SLT2, active compounds read low
[7] = S. cerevisiae deletion strains, locus YJR043C, strain POL32, active compounds read low
[8] = S. cerevisiae deletion strains, locus YKL190W, strain CNB1, active compounds read low
[9] = S. cerevisiae deletion strains, locus YLR039C, strain RIC1, active compounds read low
[10] = S. cerevisiae deletion strains, locus YLR262C, strain YPT6, active compounds read low
[11] = S. cerevisiae deletion strains, locus YMR263W, strain SAP30, active compounds read low
[12] = S. cerevisiae deletion strains, locus YMR307W, strain GAS1, active compounds read low
[13] = S. cerevisiae deletion strains, locus YNL128W, strain TEP1, active compounds read low
[14] = S. cerevisiae deletion strains, locus YNL153C, strain GIM3, active compounds read low
[15] = S. cerevisiae deletion strains, locus YPL241C, strain CIN2, active compounds read low

Measured: normalized growth

O=C(COC(=O)c1ccccc1Nc1cccc(F)c1)c1ccccc1
inactive: [1] 0.98 | [2] 0.994 | [3] 1.01 | [4] 0.997 | S. cerevisiae deletion strains, locus YDR150W, strain NUM1, active compounds read low 1.01 | [5] 0.989 | S. cerevisiae deletion strains, locus YGR078C, strain PAC10, active compounds read low 0.982 | [6] 0.93 | S. cerevisiae deletion strains, locus YHR087W, strain rtc3, active compounds read low 1 | [7] 0.986 | S. cerevisiae deletion strains, locus YJR075W, strain HOC1, active compounds read low 1.03 | [8] 0.989 | [9] 1.01 | S. cerevisiae deletion strains, locus YLR058C, strain SHM2 (second series), active compounds read low 0.989 | S. cerevisiae deletion strains, locus YLR085C, strain ARP6, active compounds read low 0.916 | [10] 1.02 | S. cerevisiae deletion strains, locus YML094W, strain GIM5, active compounds read low 0.996 | S. cerevisiae deletion strains, locus YMR219W, strain ESC1, active compounds read low 0.997 | [11] 0.997 | [12] 0.882 | [13] 0.987 | [14] 0.99 | S. cerevisiae deletion strains, locus YNL298W, strain CLA4 (second series), active compounds read low 0.97 | S. cerevisiae deletion strains, locus YNL322C, strain KRE1, active compounds read low 0.981 | S. cerevisiae deletion strains, locus YNR030W, strain Alg12, active compounds read low 0.978 | S. cerevisiae deletion strains, locus YPL055C, strain LGE1, active compounds read low 1.01 | [15] 0.96 | S. cerevisiae deletion strains, locus YPR135W, strain CTF4, active compounds read low 1.01

COC(=O)Oc1ccccc1C(=O)O
inactive: [1] 1.02 | S. cerevisiae deletion strains, locus YBR021W, strain FUR4, active compounds read low 0.976 | [2] 1.01 | S. cerevisiae deletion strains, locus YCL029C, strain bik1, active compounds read low 1.01 | S. cerevisiae deletion strains, locus YDL035C, strain GPR1, active compounds read low 0.995 | S. cerevisiae deletion strains, locus YDL074C, strain BRE1, active compounds read low 1.04 | [3] 1.02 | [4] 0.991 | S. cerevisiae deletion strains, locus YDL185W, strain tfp1, active compounds read low 1.01 | S. cerevisiae deletion strains, locus YDL192W, strain arf1, active compounds read low 1.02 | S. cerevisiae deletion strains, locus YDR101C, strain arx1, active compounds read low 1.01 | S. cerevisiae deletion strains, locus YDR162C, strain NBP2, active compounds read low 0.99 | S. cerevisiae deletion strains, locus YDR318W, strain mcm21, active compounds read low 1.01 | S. cerevisiae deletion strains, locus YDR388W, active compounds read low 1.01 | S. cerevisiae deletion strains, locus YDR502C, strain sam2, active compounds read low 1.01 | [5] 1.01 | S. cerevisiae deletion strains, locus YER110C, active compounds read low 1.03 | S. cerevisiae deletion strains, locus YER155C, strain BEM2, active compounds read low 1.01 | S. cerevisiae deletion strains, locus YER167W, strain BCK2, active compounds read low 1.01 | S. cerevisiae deletion strains, locus YGL078C, strain dbp3, active compounds read low 1.01 | S. cerevisiae deletion strains, locus YGL086W, strain mad1, active compounds read low 1.01 | S. cerevisiae deletion strains, locus YGL248W, strain PDE1, active compounds read low 1.01 | S. cerevisiae deletion strains, locus YGR135W, strain pre9, active compounds read low 1.01 | S. cerevisiae deletion strains, locus YGR252W, strain gcn5, active compounds read low 1.01 | [6] 1.01 | S. cerevisiae deletion strains, locus YHR079C, strain IRE1 (second series), active compounds read low 1.01 | S. cerevisiae deletion strains, locus YHR094C, strain hxt1, active compounds read low 1.02 | S. cerevisiae deletion strains, locus YHR129C, strain ARP1, active compounds read low 1.01 | S. cerevisiae deletion strains, locus YHR200W, strain rpn10, active compounds read low 1.02 | S. cerevisiae deletion strains, locus YIL066C, strain RNR3, active compounds read low 0.987 | S. cerevisiae deletion strains, locus YIL073C, strain SPO22, active compounds read low 1.03 | S. cerevisiae deletion strains, locus YIL125W, strain kgd1, active compounds read low 1.02 | S. cerevisiae deletion strains, locus YIR030C, strain dcg1, active compounds read low 1.01 | S. cerevisiae deletion strains, locus YJL095W, strain BCK1, active compounds read low 1.05 | S. cerevisiae deletion strains, locus YJL134W, strain LCB3, active compounds read low 1.01 | S. cerevisiae deletion strains, locus YJL168C, strain set2, active compounds read low 1.03 | S. cerevisiae deletion strains, locus YJL187C, strain SWE1 (second series), active compounds read low 1.02 | [7] 0.983 | S. cerevisiae deletion strains, locus YKL009W, strain mrt4, active compounds read low 1.01 | S. cerevisiae deletion strains, locus YKL068W, active compounds read low 1 | S. cerevisiae deletion strains, locus YKL085W, strain MDH1 (second series), active compounds read low 1.01 | S. cerevisiae deletion strains, locus YKL085W, strain MDH1, active compounds read low 1.01 | [8] 1.02 | S. cerevisiae deletion strains, locus YKR001C, strain vps1, active compounds read low 1.01 | [9] 1.02 | S. cerevisiae deletion strains, locus YLR058C, strain SHM2, active compounds read low 1.01 | S. cerevisiae deletion strains, locus YLR102C, strain apc9, active compounds read low 1.02 | [10] 1.04 | S. cerevisiae deletion strains, locus YLR268W, strain sec22, active compounds read low 1.02 | S. cerevisiae deletion strains, locus YLR330W, strain CHS5, active compounds read low 1.01 | S. cerevisiae deletion strains, locus YLR342W, strain FKS1 (second series), active compounds read low 0.995 | S. cerevisiae deletion strains, locus YLR371W, strain rom2, active compounds read low 1.02 | S. cerevisiae deletion strains, locus YLR418C, strain cdc73, active compounds read low 1.06 | S. cerevisiae deletion strains, locus YML016C, strain PPZ1, active compounds read low 0.999 | S. cerevisiae deletion strains, locus YML032C, strain rad52, active compounds read low 1.01 | S. cerevisiae deletion strains, locus YML124C, strain tub3, active compounds read low 1.01 | S. cerevisiae deletion strains, locus YMR078C, strain ctf18, active compounds read low 1.02 | S. cerevisiae deletion strains, locus YMR223W, strain ubp8, active compounds read low 1.01 | [11] 1.03 | [12] 1.06 | S. cerevisiae deletion strains, locus YNL067W, strain RPL9B, active compounds read low 1.07 | [13] 1.02 | [14] 1.03 | S. cerevisiae deletion strains, locus YNL233W, strain BNI4, active compounds read low 1.01 | S. cerevisiae deletion strains, locus YNL250W, strain rad50, active compounds read low 1.04 | S. cerevisiae deletion strains, locus YNL271C, strain bni1, active compounds read low 1.02 | S. cerevisiae deletion strains, locus YNL298W, strain CLA4, active compounds read low 1.02 | S. cerevisiae deletion strains, locus YNL307C, strain MCK1, active compounds read low 1.02 | S. cerevisiae deletion strains, locus YNR052C, strain pop2, active compounds read low 1.02 | S. cerevisiae deletion strains, locus YOL012C, strain htz1 0.797 | S. cerevisiae deletion strains, locus YOL147C, strain pex11, active compounds read low 1.02 | S. cerevisiae deletion strains, locus YOR061W, strain CKA2, active compounds read low 1.01 | S. cerevisiae deletion strains, locus YOR069W, strain VPS5, active compounds read low 1.01 | S. cerevisiae deletion strains, locus YOR136W, strain idh2, active compounds read low 1.02 | S. cerevisiae deletion strains, locus YOR144C, strain elg1, active compounds read low 1.02 | S. cerevisiae deletion strains, locus YOR184W, strain ser1, active compounds read low 1.02 | S. cerevisiae deletion strains, locus YOR316C, strain cot1, active compounds read low 1.02 | [15] 1 | S. cerevisiae deletion strains, locus YPR119W, strain clb2, active compounds read low 1.02 | S. cerevisiae deletion strains, locus YPR141C, strain kar3, active compounds read low 1.03 | S. cerevisiae deletion strains, locus YPR163C, strain tif3, active compounds read low 1.01 | S. cerevisiae deletion strains, locus YPR167C, strain met16, active compounds read low 1.01 | S. cerevisiae deletion strains, strain wtn01, active compounds read low 1.01 | S. cerevisiae strains, strain wild type, active compounds read low 1.02
